Measured values published in the supplement of paper PMC3334620.
Whole data set: some 33,000 sequences, median “E-score (-0.5 to 0.5)” near -0.041, cut for the highest 2% near 0.37. The entries come from a sample that favours the highest values as a whole.

What follows are sequences tested against T1, Ecm22 (UniProt Q05958) (assay: PBM E-score (8-mer binding enrichment) (E-score (-0.5 to 0.5)); higher = stronger / more preferred TF binding). Conditions: protein concentration: 200 nM; construct: GST-full length.
T1 sequence: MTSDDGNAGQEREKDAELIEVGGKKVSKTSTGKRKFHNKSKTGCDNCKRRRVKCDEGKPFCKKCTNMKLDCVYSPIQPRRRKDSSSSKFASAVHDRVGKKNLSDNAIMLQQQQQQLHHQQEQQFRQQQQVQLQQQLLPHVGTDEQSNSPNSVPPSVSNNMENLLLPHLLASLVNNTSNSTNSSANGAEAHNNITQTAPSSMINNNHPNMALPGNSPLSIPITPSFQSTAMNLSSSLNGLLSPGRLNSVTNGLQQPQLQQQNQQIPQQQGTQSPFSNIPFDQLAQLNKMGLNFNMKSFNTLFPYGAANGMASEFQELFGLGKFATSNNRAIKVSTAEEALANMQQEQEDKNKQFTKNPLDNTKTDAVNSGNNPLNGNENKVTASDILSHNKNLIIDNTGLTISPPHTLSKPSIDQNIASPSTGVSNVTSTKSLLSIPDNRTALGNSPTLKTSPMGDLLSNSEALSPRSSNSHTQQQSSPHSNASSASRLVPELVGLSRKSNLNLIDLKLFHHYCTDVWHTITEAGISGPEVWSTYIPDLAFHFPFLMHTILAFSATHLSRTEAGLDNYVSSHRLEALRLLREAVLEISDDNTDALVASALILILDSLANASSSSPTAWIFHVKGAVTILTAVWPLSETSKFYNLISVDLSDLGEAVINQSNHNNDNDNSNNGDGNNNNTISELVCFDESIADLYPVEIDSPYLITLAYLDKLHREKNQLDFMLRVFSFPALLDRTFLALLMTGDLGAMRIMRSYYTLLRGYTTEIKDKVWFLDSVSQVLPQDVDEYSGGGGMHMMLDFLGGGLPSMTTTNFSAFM
In short: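 Masliner-normalised scans of fluorescent anti-GST signal were the basis for scoring. That signal came from GST-tagged yeast transcription factors applied at about 100-200 nM to double-stranded universal all-10-mer Agilent arrays on fresh or once-stripped slides. Each ungapped eight-base word, pooled with its reverse complement, received an E-score from the Universal PBM Analysis Suite.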

Row | Sequence | PBM E-score
1 | GTCAGGGA | -0.19
2 | GACGAGAA | 0.138
3 | AGTACCAG | -0.14
4 | ACTAAACG | 0.457
5 | GCGAGTAC | 0.324
6 | AAACGACT | 0.437
7 | ACGAGAAA | 0.375
8 | ATCCCACA | -0.176
9 | GACGAGGC | 0.163
10 | ATGATACG | 0.377
11 | CTAGGAAA | -0.209
12 | CAGGTACA | -0.23
13 | AACGACTA | 0.372
14 | ACTTTGGG | -0.263
15 | ATACGGCG | 0.406
16 | CATGTACA | -0.0676
17 | CTCGCATC | 0.304
18 | AAGATCAA | -0.0315
19 | AGTTCCCA | 0.0586
20 | CCACAGTC | -0.189
21 | TATTACGA | 0.389
22 | GACGACTC | -0.0985

Row | Sequence | PBM E-score
23 | AGGTCGGC | -0.138
24 | ACGACAGT | 0.382
25 | CCCCAGCA | -0.237
26 | GATCCGGC | -0.0487
27 | ATATACGC | 0.299
28 | CCTTAGCA | -0.287
29 | AGACGACT | 0.065
30 | ATAGTATC | 0.127
31 | CTACGGGA | 0.146
32 | ACGTATAT | 0.371
33 | GACAGAGA | 0.0187
34 | GGGGACTA | -0.242
35 | GATACTTA | -0.131
36 | ACCGCAGC | -0.0492
37 | CCGGCCGA | -0.113
38 | ATCAGGTC | 0.113
39 | AGGGACAC | -0.0536
40 | GCGTCGTA | 0.471
41 | CCCTCGTC | 0.119
42 | GACTCGAA | -0.121
43 | CTCGCAAG | 0.17
44 | ATTCCGAC | -0.0388

Row | Sequence | PBM E-score
45 | GTATCGTA | 0.421
46 | ACCGTACG | 0.385
47 | ACCGTTTG | 0.287
48 | CCCGTAGA | -0.00351
49 | AGGGTACG | 0.411
50 | ATTCAAGG | -0.157
51 | AGGCTTTA | -0.133
52 | CAGAACGG | 0.075
53 | AGCGTATC | 0.0945
54 | AGTTTACC | -0.0268
55 | AACGATCC | 0.307
56 | ACGACCAG | 0.319
57 | GCGAACCA | 0.146
58 | GAAACGGC | 0.2
59 | CACTCTCG | 0.174
60 | ACCCCCTC | -0.274
61 | TCACTCGA | 0.163
62 | CGTCGTTA | 0.374
63 | CTAAGAAG | -0.0845
64 | AAGGGCTG | -0.377
65 | AGTTTGGC | -0.00953
66 | AGAACGAT | 0.342

Row | Sequence | PBM E-score
67 | ACTCGCAG | 0.0817
68 | AGGAACGG | 0.459
69 | GCGTTTAC | 0.227
70 | AGTCTTTG | -0.0796
71 | CAACGAAG | 0.277
72 | AGGTACGG | 0.424
73 | GCAGGGCA | -0.18
74 | CCGTAAGA | 0.164
75 | AGGAAATG | -0.11
76 | ACCCGTAA | 0.179
77 | GCACGTTA | 0.0282
78 | CCAGTCAA | -0.166
79 | GGCCGTAC | 0.419
80 | ACTCGTAC | 0.484
81 | CCACGAAG | 0.0223
82 | CTCGGCAA | 0.106
83 | ACGATCTA | 0.22
84 | ATTCGTTC | 0.432
85 | TACGACGA | 0.469
86 | AAGGACGT | 0.0897
